Source: PubChem BioAssay (EPA / NIEHS)
Inconclusive results are not listed. Active and inactive are the calls of the source. How the source made its calls: active means hit-call score of the fitted dose curve at least 0.9, where 1 is the maximum; inconclusive means response in the unintended direction; inactive means score below 0.9.

Tests used:
[1] = TOX21_p53_BLA_p2_viability: Viability Assessment in the Tox21 HCT-116 p53 Agonism Beta-lactamase Assay, Phase 2 (AID 2283591);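 further: compound exposure lasted 16 h at 37 °C; actives lower the ATP signal meaning cytotoxicity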
How it was run: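 HCT116 p53-bla cells, 4000/well, dosed after 5 h plating (217-fold dilution of DMSO stocks) and incubated 16 h at 37C. Viability taken as cellular ATP by CellTiter-Glo luminescence after 30 min RT; signal loss marks cytotoxicity.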

[2] = molecular target: Cellular tumor antigen p53 (Homo sapiens) (UniProt P04637); assay: TOX21_p53_BLA_p2_ratio: Tox21 HCT-116 p53 Agonism Beta-lactamase Assay, Ratio, Phase 2 (AID 2283592)
How it was run: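 Cleaved-to-uncleaved substrate ratio (460 vs 530 nm) measured in HCT116 cells with an inducible beta-lactamase reporter linked to p53 activity. Compounds incubated 16 h at 37C before 2 h room-temperature CCF4-AM loading.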

[3] = molecular target: Cellular tumor antigen p53 (Homo sapiens) (UniProt P04637); assay: TOX21_p53_BLA_p3_ratio: Tox21 HCT-116 p53 Agonism Beta-lactamase Assay, Ratio, Phase 3 (AID 2283596)
How it was run: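 Cells were seeded at 4000/well, rested 5 h at 37C, then dosed with DMSO compound solutions (217-fold dilution) for 16 h. CCF4-AM substrate was loaded for 2 h at room temperature, and the 460/530 nm emission ratio was fitted for gain of signal versus DMSO.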

[4] = TOX21_p53_BLA_p4_viability: Viability Assessment in the Tox21 HCT-116 p53 Agonism Beta-lactamase Assay, Phase 4 (AID 2283597);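 further: hits lower the luminescence signal meaning cytotoxicity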
How it was run: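 Viability is taken as cellular ATP: after 16 h compound exposure of HCT116 cells and a 2 h room-temperature CCF4-AM substrate step, CellTiter-Glo reagent is added and luminescence is measured 30 min later.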

[5] = TOX21_p53_BLA_p5_viability: Viability Assessment in the Tox21 HCT-116 p53 Agonism Beta-lactamase Assay, Phase 5 (AID 2283600)
How it was run: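 Viability is taken from cellular ATP content, measured by luciferase luminescence in the same wells after the beta-lactamase ratio read. Cells are seeded at 4000 per well and exposed to DMSO-dissolved compounds, diluted 217-fold, for 16 h.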

[6] = molecular target: Cellular tumor antigen p53 (Homo sapiens) (UniProt P04637); assay: TOX21_p53_BLA_p4_ratio: Tox21 HCT-116 p53 Agonism Beta-lactamase Assay, Ratio, Phase 4 (AID 2283601)
How it was run: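 HCT-116 p53 beta-lactamase reporter cells (4000/well) preincubated 5 h, then compound (217-fold dilution of DMSO stock) for 16 h at 37C. CCF4-AM substrate added 2 h at room temperature; 460/530 nm emission ratio fitted upward versus DMSO.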

[7] = molecular target: Cellular tumor antigen p53 (Homo sapiens) (UniProt P04637); assay: TOX21_p53_BLA_p5_ratio: Tox21 HCT-116 p53 Agonism Beta-lactamase Assay, Ratio, Phase 5 (AID 2283599)
How it was run: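 HCT-116 p53-bla cells (4000/well) plated 5 h, dosed with compound (217-fold DMSO dilution) for 16 h at 37 C; CCF4-AM substrate 2 h at room temperature. Activity is the 460/530 nm emission ratio (405 nm excitation), fitted in gain-of-signal direction versus DMSO.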

Measured: outcome

Cellular tumor antigen p53 (Homo sapiens), sequence (P04637 whole entry, looked up): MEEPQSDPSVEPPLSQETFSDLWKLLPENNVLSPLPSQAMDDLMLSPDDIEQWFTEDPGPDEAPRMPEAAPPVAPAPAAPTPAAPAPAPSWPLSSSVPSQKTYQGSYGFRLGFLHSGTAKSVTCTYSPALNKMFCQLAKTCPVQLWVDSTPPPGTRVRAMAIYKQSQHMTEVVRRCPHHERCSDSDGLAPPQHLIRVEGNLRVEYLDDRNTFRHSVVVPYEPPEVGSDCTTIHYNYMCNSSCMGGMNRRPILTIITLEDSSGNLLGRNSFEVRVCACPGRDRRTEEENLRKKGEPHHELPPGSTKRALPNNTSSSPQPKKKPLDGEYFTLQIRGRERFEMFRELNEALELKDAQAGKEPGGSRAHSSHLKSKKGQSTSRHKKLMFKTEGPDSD

C1CCC2OC2C1 (stereo not given)
inactive: [1] | [2] | [3] | [4] | [5] | [6]

CCCCC(=O)O[C@H]1CC[C@H]2[C@@H]3CCc4cc(O)ccc4[C@H]3CC[C@]12C
inactive: [1] | [2] | [3] | [4] | [6]

CCC(=O)Oc1ccc2c(c1)CC[C@@H]1[C@@H]2CC[C@]2(C)[C@@H](OC(=O)CC)CC[C@@H]12
inactive: [1] | [2] | [3] | [4] | [5]

O=NN(CCCl)C(=O)NCCCl
inactive: [1] | [2] | [3] | [4] | [7] | [6]

CCOc1cc(OCC)c(C(C)=O)cc1OCC
inactive: [1] | [2] | [3] | [4] | [5]

NCC[C@H](O)C(=O)N[C@@H]1C[C@H](N)[C@@H](O[C@H]2O[C@H](CN)CC[C@H]2N)[C@H](O)[C@H]1O[C@H]1O[C@H](CO)[C@@H](O)[C@H](N)[C@H]1O
inactive: [1] | [2] | [3] | [4] | [6]

C=CCOc1ccc(CC(=O)O)cc1Cl
inactive: [1] | [2] | [3] | [4] | [5] | [6]

Nc1ccc(S(=O)(=O)NCc2ccccc2)cc1
inactive: [1] | [2] | [3] | [4] | [5]

CC(=O)N[C@H]1[C@H]([C@H](O)[C@H](O)CO)OC(C(=O)O)=C[C@@H]1N=C(N)N
inactive: [1] | [2] | [3] | [4] | [5] | [6]

Nc1ccc(S(=O)(=O)Nc2ccnn2-c2ccccc2)cc1
inactive: [1] | [2] | [3] | [4] | [6]

CCOC(=O)CC(=O)c1cc(F)c(Cl)nc1Cl
inactive: [1] | [2] | [3] | [4] | [5] | [6]

CC(CCC(=O)O)C(=O)O (stereo not given)
inactive: [1] | [2] | [3] | [4] | [7] | [6]

CNCCc1ccccn1
inactive: [1] | [2] | [3] | [4] | [5] | [6]

O=Cc1cccc(Br)c1
inactive: [1] | [2] | [3] | [4] | [7] | [6]

COc1ccc(C(=O)Nc2ccccc2CCC2CCCCN2C)cc1 (stereo not given)
inactive: [1] | [2] | [3] | [4] | [5]

CC(C)(C)NCCNC(C)(C)C
inactive: [1] | [2] | [3] | [4] | [5] | [6]

C=C(C)C(=O)OCCC[Si](Cl)(Cl)Cl
inactive: [1] | [2] | [3] | [4] | [5] | [6]
